Test results published in PubChem BioAssay.
Where “and” joins values, the source holds several entries; their conditions need not be identical. Equal entries are not always repeated. Calls of active or inactive are those of the source.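 Rule for the calls, unless noted: active = compounds whose cell count with miR-34 switched on is under 0.7 times the count with it off; inactive = the rest.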

Legend:
[1] = P. berghei load reduction in hepatocytes – cell-based, HepG2, luciferase luminescence, HepG2 viability, primary screen (AID 624349; in the data active = parasite load remaining mostly below about 12%, no sharp cut-off; inactive = mostly above about 10%;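 note: 100% = mean of DMSO negative control wells on the same plate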); settings: P. berghei liver stage in HepG2, luciferase luminescence, concentration not given here; parasite load remaining: stronger effect = lower value; viability: measured here: HepG2 viability without parasites
[2] = Wnt pathway potentiators raising nuclear beta-catenin – imaging, WNT3A-conditioned medium, mouse C2C12, NPC library, primary screen (AID 1117326; in the data active = nuclear beta-catenin stimulation mostly above about 4.2%, no sharp cut-off; inactive = mostly below about 10%; note: reference of the scale not given here); settings: stronger effect = higher value
[3] = stimulators of insulin release from INS-1E, primary screen, cell-based, 5 mM glucose, NPC library (AID 1117329;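 active = compound raises insulin release from rat beta cells at 5 mM glucose, no numeric limit stated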; note: reference of the scale not given here); settings: rat INS-1E insulin secretion, at 10 µM, stronger effect = higher value
[4] = growth inhibition of GSK3B-pretreated HCT116 cells – cell-based, CellTiter-Glo, 0.2 to 20 µM (AID 1117336;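 active = compounds lowering colon cancer cell viability after pretreatment blocking the GSK3B kinase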); settings: HCT116 viability after GSK3B inhibitor, at 20 µM, stronger effect = higher value
[5] = inhibition of endothelial tube formation, primary screen, imaging, VEGF stimulated, CD31 staining, tube area, NPC library (AID 1117340;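 active = compound that reduces growth-factor-driven endothelial tube area in a mixed cell culture, no cutoff stated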); settings: VEGF-stimulated ADSC/ECFC co-culture, at 10 µM, stronger effect = higher value
[6] = GLP1 release stimulators, primary, NCI-H716, NPC library (AID 1117341;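 active = compound raises GLP1 secretion from the human gut endocrine cells, with no numeric limit stated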; note: reference of the scale not given here); settings: NCI-H716 cells, at 10 µM, stronger effect = higher value
[7] = HCT116 colon cancer cell growth inhibition, primary screen, CellTiter-Glo luminescence, NPC library (AID 1117342;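 active = compounds that lower survival of HCT116 colon cancer cells in the luminescence readout, no numeric limit stated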); settings: at 20 µM (top of the series)
[8] = reduced SW480 viability measured with CellTiter-Glo, NPC library, primary (AID 1117343;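 active = compounds that lower viability of the colon cancer cells in the luminescence readout, with no numeric limit stated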); settings: CellTiter-Glo luminescence; at 20 µM (top of the series) unless noted
[9] = NPC library primary testing for decreased DLD-1 cell viability via CellTiter-Glo (AID 1117346;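 active = compounds that lower survival of DLD-1 colon cancer cells in the luminescence readout, no cutoff given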); settings: DLD-1 viability, CellTiter-Glo luminescence; at 20 µM (top of the series)
[10] = viability loss with induced miR-34 in A549 – imaging, A549 dox-inducible miR-34, nuclei and caspase counts, primary screen (AID 1347080); settings: A549 miR-34 inducible, Hoechst nuclei count, 48 h
[11] = blockers of cellular phospholipid synthesis – cell-based, LOPAC library, screen 4, primary screen (AID 1347384; call rule not given here); settings: animal cells, phospholipid biosynthesis inhibition screen; at 10 µM
[12] = MELAS cybrid and Rieske KO viability enhancers – cell-based, MELAS cybrids, Rieske KO mouse fibroblasts, CellTiter-Glo, primary screen (AID 1508586;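 active = mean z-score across replicates of 1.96 or higher in either the MELAS or the Rieske mutant cell line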;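 note: z relative to plate mean and SD of compound and empty wells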); settings: low glucose
[13] = galactose survival enhancers in mitochondrial complex I cybrids – cell-based, galactose medium, ATP luminescence, primary screen (AID 1645843;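 active = z-score of at least 1.8 in each of two replicates, scored against plate mean and spread of sample wells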;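 note: positive z means more ATP and so rescue of galactose-driven cybrid death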); settings: complex I mutant cybrid cells, 72 h, stronger effect = higher value
[14] = stronger effect = lower value, cell number ratio, induced over uninduced
[15] = measured here: relative caspase fold change +Dox/-Dox
[16] = measured here: total cells with miR-34 induction, stronger effect = lower value
[17] = measured here: total cells without miR-34 induction
[18] = MELAS cybrid survival, CellTiter-Glo 48 h, stronger effect = higher value
[19] = Rieske KO mouse fibroblast survival, CellTiter-Glo 72 h

| Structure (SMILES) | parasite load remaining [1] | viability [1] | nuclear beta-catenin stimulation ([2]; at 10 µM) | nuclear beta-catenin stimulation ([2]; stimulation, at 2 µM) | insulin secretion stimulation [3] | viability decrease [4] | tube area decrease [5] | GLP1 secretion stimulation [6] | inhibition of viability [7] | viability decrease (inhibition) [8] | viability decrease (inhibition) [9] | fold change [10, 14] | fold change [10, 15] | cell count [10, 16] | cell count [10, 17] | outcome [11] | z-score [12, 18] | z-score [12, 19] | z-score [13] |
| --- | --- | --- | --- | --- | --- | --- | --- | --- | --- | --- | --- | --- | --- | --- | --- | --- | --- | --- | --- |
| Cc1nc2c([nH]1)c(=O)n(C)c(=O)n2Cc1ccco1 | 89.1% (inactive) | 184% | -1.1% (inactive) | -0.9% | 5.4% (inactive) | 4.7% (inactive) | -13.8% (inactive) | 2.9% (inactive) | 4.7% (inactive) | 11.9% (inactive) | 11.1% (inactive) | 0.936 (inactive) and 0.904 (inactive) | 1.31 and 1.1 | 10100 and 8410 | 10800 and 9310 | inactive | 0.342 (inactive) | -0.476 | 0.455 (inactive) and 1.9 (inactive) |
| NC(N)=NCCC[C@H](N)C(=O)O | – | – | -0.2% (inactive) | 2.5% | 0.9% (active) | 2.3% (inactive) | -23.7% (inactive) | 2.9% (inactive) | -16.4% (inactive) | 8.2% (inactive) | 0% (inactive) | 0.976 (inactive) | 1.65 | 10400 | 10700 | inactive | – | – | 0.285 (inactive) |
| O=C(O)CP(=O)(O)O | – | – | 4.8% (inactive) | 3.8% | 0.7% (inactive) | -14.8% (inactive) | -4.7% (inactive) | 0.3% (inactive) | -1.37% (inactive) | 10.9% (inactive) | -7.2% (inactive) | 0.969 (inactive) | 1.06 | 9620 | 9930 | inactive | – | – | 1.15 (inactive) |
| C[C@]12CCC(=O)C=C1CC[C@@H]1[C@@H]2CC[C@@]2(C)[C@H]1CC[C@]2(O)C(=O)CO | – | – | 0.3% (inactive) | -0.1% | -1.7% (inactive) | -3.9% (inactive) | 5.4% (inactive) | 1.1% (inactive) | 25.1% (inactive) | 12.3% (inactive) | -6.8% (inactive) | 1 (inactive) | 0.913 | 8610 | 8590 | inactive | – | – | 0.435 (inactive) |
| O=C(O)CN(CCOCCOCCN(CC(=O)O)CC(=O)O)CC(=O)O | – | – | 0% (inactive) | 0% | 1.45% (inactive) | 16.3% (inactive) | 6.4% (inactive) | 1.8% (inactive) | 5.2% (inactive) | -13.8% (inactive) | 1.8% (inactive) | 0.942 (inactive) | 1.12 | 9820 | 10400 | inactive | – | – | 0.34 (inactive) |
| CCCCCCCCCCCCCCCCO | – | – | -0.4% (inactive) | 0.7% | -0.5% (inactive) | -1.35% (inactive) | -0.9% (inactive) | -3.8% (inactive) | -2.3% (inactive) | 21.5% (inactive) | 5.6% (inactive) | 0.9 (inactive) | 0.439 | 8310 | 9230 | – | -0.285 (inactive) | -0.121 | – |
| OCCN1CCN(CCCN2c3ccccc3C=Cc3ccccc32)CC1 | – | – | -0.5% (inactive) | 1.3% | 13.8% (inactive) | 5.9% (inactive) | 15% (inactive) | 2% (inactive) | 56.9% (active) | 80.2% (active) | 37.9% (inactive) | 1 (inactive) | 2.29 | 8600 | 8590 | inactive | -0.305 (inactive) | -0.132 | -0.685 (inactive) |
| N[C@@H](CC(=O)O)C(=O)O | – | – | 0% (inactive) | -0.6% | 1.3% (inactive) | 7.1% (inactive) | -11.9% (inactive) | -0.5% (inactive) | 1.9% (inactive) | -18.5% (inactive) | 1.6% (inactive) | 1 (inactive) | 1.56 | 10800 | 10700 | inactive | – | – | 0.255 (inactive) |
| NC(CO)(CO)CO | – | – | 1.8% (inactive) | 3.7% | -0.6% (inactive) | -2.3% (inactive) | -6% (inactive) | 3.3% (inactive) | -37% (inactive) | -8% (inactive) | 2.75% (inactive) | 0.909 (inactive) | 0.61 | 8750 | 9620 | – | -0.338 (inactive) | -0.156 | – |
| COC(=O)[C@@H](N)Cc1ccc(O)c(O)c1 | – | – | 6.9% (inactive) | 0% | -2.6% (inactive) | 22% (inactive) | 1.4% (inactive) | 5.5% (inactive) | 8.3% (inactive) | 64.7% (active) | 15.2% (inactive) | 0.967 (inactive) | 1.36 | 9830 | 10200 | inactive | – | – | -1.02 (inactive) |
| CSc1ccc(C(=O)c2[nH]c(=O)[nH]c2C)cc1 | – | – | 0.3% (inactive) | 0.1% | 1.4% (inactive) | -6.3% (inactive) | -15.1% (inactive) | 0.1% (inactive) | -7% (inactive) | 29% (inactive) | 9.15% (inactive) | 0.968 (inactive) | 1.32 | 8650 | 8940 | inactive | – | – | 0.31 (inactive) |
| CC(=O)Oc1cc(C(F)(F)F)ccc1C(=O)O | 140% (inactive) and 78.8% (inactive) | 117% and 74.8% | -0.6% (inactive) | -0.8% | 2.8% (inactive) | -12.2% (inactive) | -1.7% (inactive) | -6.4% (inactive) | 16.4% (inactive) | 8.4% (inactive) | 5.4% (inactive) | 0.83 (inactive) and 0.986 (inactive) | 1.45 and 0.716 | 8780 and 8310 | 10600 and 8430 | inactive | -0.0694 (inactive) and 0.0403 (inactive) | -0.153 and -0.0623 | – |
| CCN(CC)C(=O)/C(C#N)=C/c1cc(O)c(O)c([N+](=O)[O-])c1 | 40.1% (inactive) | 102% | -0.4% (inactive) | 1.2% | 1.5% (inactive) | 36% (inactive) | 61.4% (active) | 0% (inactive) | 29.2% (inactive) | 92.4% (active) | 35.8% (inactive) | 0.873 (inactive) | 0.914 | 10100 | 11500 | – | -0.387 (inactive) and -1.06 (inactive) | -0.365 and -0.513 | 0.125 (inactive) |
| O=C(O)Cc1cccc2ccccc12 | – | – | -0.7% (inactive) | 0.6% | -1.5% (inactive) | -6.45% (inactive) | 0% (inactive) | 1.9% (inactive) | 12.9% (inactive) | 39.8% (inactive) | -0.4% (inactive) | 0.971 (inactive) | 1.32 | 8040 | 8280 | – | 0.391 (inactive) | -0.24 | 0.46 (inactive) |
| CN1CCN(C2=Nc3ccccc3Sc3ccc(Cl)cc32)CC1 | 45.5% (inactive) | 130% | -0.4% (inactive) | -0.2% | 16.1% (inactive) | 83.3% (active) | 39.2% (inactive) | 19% (inactive) | 79.7% (active) | 116% (active) | 72.4% (active) | 0.882 (inactive) | 1.18 | 8380 | 9490 | – | -0.876 (inactive) | 0.707 | -0.54 (inactive) |
| CCN[C@H]1CN(CCCOC)S(=O)(=O)c2sc(S(N)(=O)=O)cc21 | 113% (inactive) and 65.9% (inactive) | 109% and 72.4% | 1.3% (inactive) | 1.1% | 3.9% (inactive) | -7.1% (inactive) | -15% (inactive) | 0.6% (inactive) | 6.4% (inactive) | 7.5% (inactive) | 14.9% (inactive) | 0.831 (inactive) | 1.12 | 8040 | 9670 | – | 0.333 (inactive) | 0.0327 | – |
